Compounds with a hit are over-represented: about 10% of the library has one in this group of screens.
NIH3T3 tox: kills NIH 3T3 cells; Potency, µM (series often up to 96.7 µM), hits mostly inhibitors; AID 1345082; 94,000 compounds, 4.3% hits; NIH 3T3 viability, CellTiter-Glo ATP luminescence, 48-72 h; further: nearly all actives have a fitted effect of over 55% in size
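Cytotoxicity is measured as loss of cellular ATP: NIH 3T3 cells (400/well) are exposed to compound for 48 or 72 hr at 37 °C, then CellTiter-Glo luminescence is imaged after 10 min at room temperature.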
GPT2 inh: blocks human glutamate pyruvate transaminase 2; Recombinant GPT2, coupled pyruvate oxidase/HRP Amplex Red fluorescence; Potency, µM (highest dose often 57.7 µM), hits mostly inhibitors; 100,000 compounds, 0.25% hits; further: nearly all actives have a fitted effect of over 60% in size
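GPT2 10ng/uL, a-KG 250uM, L-Ala 2mM, HEPES pH7.5 + 0.0001% Tween; 30 min RT. Then Amplex mix (PO/HRP/ThPP), 30 min RT dark, fluorescence. AOA 50uM used as positive control.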
Luciferase inh: Photinus pyralis luciferase inhibition. P08659. purified P. pyralis luciferase, luminescence, biochemical. Potency, µM (titrated, usually from 115 µM), most hits filed as inhibitors. 76,000 compounds, 2.5% hits; further: nearly all actives have a fitted effect of over 65% in size
Target sequence (P08659 whole entry, looked up): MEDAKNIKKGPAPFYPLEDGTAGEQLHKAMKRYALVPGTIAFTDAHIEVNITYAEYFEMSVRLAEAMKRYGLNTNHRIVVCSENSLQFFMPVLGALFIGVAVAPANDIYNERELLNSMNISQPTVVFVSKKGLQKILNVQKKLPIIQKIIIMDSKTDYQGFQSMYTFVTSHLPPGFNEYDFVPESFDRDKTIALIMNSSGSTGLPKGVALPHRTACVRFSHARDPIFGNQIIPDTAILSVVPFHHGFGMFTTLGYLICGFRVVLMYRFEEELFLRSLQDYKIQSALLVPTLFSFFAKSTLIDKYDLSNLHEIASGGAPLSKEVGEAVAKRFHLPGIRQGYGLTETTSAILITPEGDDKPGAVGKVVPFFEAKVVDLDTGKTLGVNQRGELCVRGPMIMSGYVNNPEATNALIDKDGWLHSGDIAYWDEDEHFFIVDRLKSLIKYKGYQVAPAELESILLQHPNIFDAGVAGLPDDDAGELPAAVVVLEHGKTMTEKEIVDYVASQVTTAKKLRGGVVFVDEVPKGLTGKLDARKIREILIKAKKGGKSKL
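Luminescence read by CCD imager after adding enzyme (10nM final) to wells holding compound, titrated in qHTS. Substrates 10uM each D-luciferin and ATP; buffer 50mM Tris acetate pH 7.5, 10mM Mg acetate, Tween-20, BSA.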
HEK293 tox: kills HEK 293 cells; AID 1345083; Potency, µM (titrated, usually from 115 µM), usual class: inhibitors; HEK 293 viability, ATP luminescence (CellTiter-Glo), 48-72 h; 94,000 compounds, 6.6% hits; further: nearly all actives have a fitted effect of over 60% in size
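Pintool-delivered compounds were incubated with HEK 293 cells (250 cells/well) at 37 degree Celsius for 48 or 72 hr. ATP-dependent luminescence (CellTiter-Glo) then reported remaining viable cells.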
NPR1 antag: antagonists of human natriuretic peptide receptor Npr1 | HEK293 hNpr1 GloSensor cGMP, ANP-stimulated luminescence | Potency, µM (highest dose often 46.3 µM), actives largely listed as inhibitors | 76,000 compounds, 1.6% hits; calls by dose curve; further: nearly all actives have a fitted effect of over 60% in size
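HEK293 cells stably expressing human Npr1 and cGMP GloSensor pGS-40F, loaded 2 h with 2% GloSensor reagent, given compound 30 min at room temperature. Luminescence read before and 20 min after 0.1 nM hNppA.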
Of the large screens only hits and unclear results are named; the others gave an inactive call. Unless noted, the call rests on the fitted dose curve; in most records, active means well fitted curve in the direction sought with a large enough effect; inconclusive means small, poorly fitted or top-dose-only effect, or another doubt; inactive means no such curve, though single readings can be large; an effect the other way counts as inactive or inconclusive.

Cc1ccc(OCc2nc(C3CCCCN3C(=O)c3cc(F)ccc3F)no2)cc1 (stereo not drawn)	NIH3T3 tox inconclusive, HEK293 tox inconclusive
COc1ccc(C(=O)N2CCCn3nc(C)c(-c4ccccc4C(C)C)c32)cn1	NIH3T3 tox inconclusive
Cc1ccc(C(=O)N2CCC3(CC2)N=C(c2ccc(C)cc2)NO3)cc1	Luciferase inh 35µM
CC1(COc2ccc(-c3nc(COc4ccccc4)no3)cn2)CCCNC1 (stereo not drawn)	NIH3T3 tox inconclusive, Luciferase inh 35µM, HEK293 tox inconclusive, NPR1 antag inconclusive
CCc1nc2c(c(-c3ccc(OC)cc3)n1)CN(C(=O)c1ccc(C(F)(F)F)cc1)CC2	none (no result: Luciferase inh, NPR1 antag)
Oc1ccc(-c2cc3c(cn2)CN(Cc2ccccc2)CCN3)cc1F	NIH3T3 tox inconclusive, Luciferase inh 25.1µM, HEK293 tox inconclusive
Cc1nn2c(c1-c1ccccc1OCc1ccccc1)N(C(=O)CN1CCOCC1)CCC2	NIH3T3 tox inconclusive
CN(Cc1ccc(-c2ccccc2)cc1)C(=O)C(C)(C)C	NIH3T3 tox inconclusive, Luciferase inh 35µM, HEK293 tox 63µM
COc1ccc(C(=O)N[C@H]2CO[C@H]3[C@@H]2OC[C@@H]3n2cc(-c3ccccc3)nn2)cc1	NIH3T3 tox inconclusive, HEK293 tox inconclusive
Cc1ccc(NC(=O)CC2CCCCN(Cc3ccccc3)C2=O)cc1 (stereo not drawn)	NIH3T3 tox inconclusive, HEK293 tox inconclusive (no result: Luciferase inh, NPR1 antag)
CN1CCCCCC(O)c2cc(C(=O)NCCc3ccccn3)ccc21 (stereo not drawn)	NIH3T3 tox 31.6µM, Luciferase inh 44.7µM, HEK293 tox inconclusive
CCCNc1cc(N2CCC(CCC(=O)NCC)CC2)ncn1	none
COc1cccc(Nc2ncc3c(n2)C(C)(C(=O)NCCCn2ccnc2)CC3)c1 (stereo not drawn)	NIH3T3 tox 25.1µM, HEK293 tox inconclusive
Cc1cccc(CNC(=O)c2ccc3c(c2)N(C)C2CCCN2C3=O)c1 (stereo not drawn)	NIH3T3 tox inconclusive, HEK293 tox inconclusive
CC(C)c1nc(-c2ccc(OC3CCN(S(=O)(=O)Cc4ccccc4)C3)cc2)no1 (stereo not drawn)	NIH3T3 tox inconclusive, Luciferase inh inconclusive, HEK293 tox inconclusive, NPR1 antag inconclusive
O=C(Nc1cccc(C(F)(F)F)c1)c1nc2c(o1)CCN(CC1CC1)CC2	NIH3T3 tox inconclusive, HEK293 tox inconclusive
Cc1ccc(CC(=O)N2CCCN(c3cc(-c4ccccc4)[nH]n3)CC2)cc1	NIH3T3 tox inconclusive, GPT2 inh inconclusive, HEK293 tox 50.1µM
C=CCOc1c(OC)ccc2c1CN(C1CCCC1)C(=O)CCN2CC(O)COc1ccccc1 (stereo not drawn)	NIH3T3 tox 40µM, HEK293 tox inconclusive (no result: GPT2 inh, Luciferase inh, NPR1 antag)
O=C1CC2(CCN(Cc3cccc4ccccc34)CC2)Oc2ccccc21	NIH3T3 tox inconclusive, HEK293 tox 35µM
COc1ccc(-c2cc(N3CCCC(NC(=O)c4cccc(C#N)c4)C3)n[nH]2)cc1 (stereo not drawn)	NIH3T3 tox inconclusive, Luciferase inh 20µM, HEK293 tox inconclusive
CN(C)c1ccc(-c2noc([C@@H]3CCCN3CC3CCCCC3)n2)cn1	NIH3T3 tox 79.4µM, GPT2 inh inconclusive, Luciferase inh 35.5µM, HEK293 tox inconclusive, NPR1 antag inconclusive
CC(C)Oc1cccc(-c2ccc(C(=O)N(C)C)cc2)c1	NIH3T3 tox inconclusive, Luciferase inh inconclusive, HEK293 tox 35.5µM
COc1ccc(C(=O)N2CCC(N3C(=O)C(O)C34CCCCC4)CC2)cc1F (stereo not drawn)	none
Fc1ccc(-c2ccc3ncc(Nc4cc(F)cc(N5CCOCC5)c4)n3n2)cc1	NIH3T3 tox inconclusive, GPT2 inh inconclusive, Luciferase inh inconclusive, HEK293 tox 63µM, NPR1 antag inconclusive
O=C1COc2ccc(-c3cc(F)cc(F)c3)nc2CN1Cc1ccccc1F	NIH3T3 tox inconclusive, HEK293 tox 89.1µM
CCc1ccc(CN2CCCC3(Cc4ccccc4CNC3=O)C2)s1 (stereo not drawn)	HEK293 tox inconclusive (no result: Luciferase inh, NPR1 antag)
COc1ccc(-c2cc(N3CCCC(NC(=O)c4ccc(C)s4)C3)n[nH]2)cc1 (stereo not drawn)	NIH3T3 tox inconclusive, Luciferase inh 28µM, HEK293 tox inconclusive
CNC(=O)c1cc(C2CC2)nc2onc(C3CCCN3C(=O)c3ccc(Cl)cc3)c12 (stereo not drawn)	HEK293 tox inconclusive (no result: GPT2 inh, Luciferase inh, NPR1 antag)
CCc1cccc2c(C(CC(=O)N3CCCC3)c3cccc(Cl)c3)c[nH]c12 (stereo not drawn)	HEK293 tox inconclusive
O=C(NCc1ccccc1)C1CCN(C(=O)c2ncn3c2COC(c2ccc(F)cc2)C3)CC1 (stereo not drawn)	Luciferase inh inconclusive
COc1cc(F)ccc1-c1cc(C(=O)NCCc2cnc[nH]2)c2c(c1)N(C)CCO2	NIH3T3 tox 100µM, HEK293 tox inconclusive
O=C1CCCCC(C(=O)NCc2ccc(F)cc2)N1 (stereo not drawn)	none
C=CCN(C)C(=O)[C@@H](C)C1CC[C@@]2(C)Cc3sc(NCCCC)nc3[C@@H](C)[C@@H]2[C@H]1O (stereo partly drawn)	NIH3T3 tox 35µM, GPT2 inh inconclusive, Luciferase inh inconclusive, HEK293 tox inconclusive
Cc1ccc(OC2(C(=O)NCC3COc4ccccc4O3)CCNCC2)cc1 (stereo not drawn)	NIH3T3 tox 32µM, HEK293 tox 35µM
Cn1ncc2c(C(=O)N3CCOCC3)cc(-c3ccccc3)nc21	none (no result: Luciferase inh, NPR1 antag)
Cc1cnc(C2CCC2)n1C1CCCN(C(=O)CCCc2ccccc2)C1 (stereo not drawn)	NIH3T3 tox inconclusive, HEK293 tox inconclusive
O=C1Cc2c(-c3ccc(N4CCOCC4)cc3)n[nH]c2CN1CCc1ccncc1	NIH3T3 tox 79.4µM, Luciferase inh inconclusive
Cc1nn(C)c(C)c1CCN(C)C(=O)C1CCCCC(=O)N1 (stereo not drawn)	none
CC1=C[C@@H](CNC(=O)Nc2ccc(F)cc2)[C@H](C(C)C)C[C@H]1Cc1nc2c(C)cccc2[nH]1	NIH3T3 tox 40µM, Luciferase inh inconclusive, HEK293 tox inconclusive
Cc1nn2c(c1-c1ccccc1OCc1ccccc1)N(Cc1nccn1C)CCC2	NIH3T3 tox inconclusive, HEK293 tox 100µM
COc1cccc(CN2Cc3nc(-c4ccncc4)ccc3OCC2=O)c1	NIH3T3 tox inconclusive, HEK293 tox inconclusive
Cc1ccc(NC(=O)N2CCc3c(C(=O)N(C)C)cccc32)cc1	NIH3T3 tox inconclusive, Luciferase inh 16µM
Cc1ccc(-c2cn3c(n2)CO[C@@H](CNC(=O)C2CCCC2)C3)cc1	HEK293 tox inconclusive
COc1cccc(CN2Cc3nc(-c4cccc(O)c4)ccc3OCC2=O)c1	NIH3T3 tox inconclusive, HEK293 tox 100µM
COC(=O)CNC(=O)C1CCN(Cc2ccccc2-c2cccnc2)CC1	none (no result: Luciferase inh, NPR1 antag)
Cc1ccccc1CN1CC[C@@H]2OCC(=O)N(Cc3cccc(C(N)=O)c3)[C@H]2CC1	HEK293 tox inconclusive

Bioassay records deposited in PubChem by National Center for Advancing Translational Sciences (NCATS).
